Measurements from PubChem BioAssay (NCATS).
Inconclusive results are not listed. Calls of active or inactive are those of the source. The call rests on the fitted dose curve; in most records, active means well fitted curve in the direction sought with a large enough effect; inconclusive means small, poorly fitted or top-dose-only effect, or another doubt; inactive means no such curve, though single readings can be large; an effect the other way counts as inactive or inconclusive.

Columns and labels:
[1] = target: Rap guanine nucleotide exchange factor 3 (Homo sapiens) (UniProt O95398); test: Confirmatory qHTS for agonist of cAMP-regulated guanine nucleotide exchange factor 3 (EPAC1) (AID 1645881);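 further: EPAC1 catalysed release of BODIPY-GDP from Rap1B seen as fluorescence loss; 100% = effect of cAMP agonist control; nearly all actives have a fitted effect of over 75% in size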
[2] = target: Rap guanine nucleotide exchange factor 4 (Homo sapiens) (UniProt Q8WZA2); test: Confirmatory qHTS for agonist of cAMP-regulated guanine nucleotide exchange factor 4 (EPAC2) (AID 1645884);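 further: nucleotide exchange releases bodipy-GDP from Rap1 and this lowers its fluorescence; on the % scale 0 is the no-effect control and ±100 the full control effect; nearly all actives have a fitted effect of over 65% in size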
[3] = target: Rap guanine nucleotide exchange factor 4 (Homo sapiens) (UniProt Q8WZA2); test: Confirmatory qHTS for antagonist of cAMP-regulated guanine nucleotide exchange factor 4 (EPAC2) (AID 1645885); further: nearly all actives have a fitted effect of over 25% in size; further: potency means the concentration at half of the fitted maximal effect; on activity change, negative = inhibition: on the % scale 0 is the no-effect control and ±100 the full control effect
[4] = target: Rap guanine nucleotide exchange factor 3 (Homo sapiens) (UniProt O95398); test: Counterscreen qHTS for antagonist of cAMP-regulated guanine nucleotide exchange factor 3 (EPAC1) (AID 1645888);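 further: fluorescence loss as bound BODIPY-GDP is released from Rap1B; % of control where 0% means no effect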
Method in brief: (§1)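 Measured: fluorescence of BODIPY-GDP bound to Rap1B, which falls as exchange proceeds. Conditions include 50 uM competing GDP, 5 and 30 min reads, and a later cAMP challenge for antagonist detection.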

[5] = target: Rap guanine nucleotide exchange factor 3 (Homo sapiens) (UniProt O95398); test: Counterscreen qHTS for agonist of cAMP-regulated guanine nucleotide exchange factor 3 (EPAC1) (AID 1645889); further: nearly all actives have a fitted effect of over 40% in size; further: potency means the concentration at half of the fitted maximal effect; on activation: % of control where 0% means no effect
Method in brief: as §1

Sequence of Rap guanine nucleotide exchange factor 4 (Homo sapiens) (Q8WZA2 whole entry, looked up): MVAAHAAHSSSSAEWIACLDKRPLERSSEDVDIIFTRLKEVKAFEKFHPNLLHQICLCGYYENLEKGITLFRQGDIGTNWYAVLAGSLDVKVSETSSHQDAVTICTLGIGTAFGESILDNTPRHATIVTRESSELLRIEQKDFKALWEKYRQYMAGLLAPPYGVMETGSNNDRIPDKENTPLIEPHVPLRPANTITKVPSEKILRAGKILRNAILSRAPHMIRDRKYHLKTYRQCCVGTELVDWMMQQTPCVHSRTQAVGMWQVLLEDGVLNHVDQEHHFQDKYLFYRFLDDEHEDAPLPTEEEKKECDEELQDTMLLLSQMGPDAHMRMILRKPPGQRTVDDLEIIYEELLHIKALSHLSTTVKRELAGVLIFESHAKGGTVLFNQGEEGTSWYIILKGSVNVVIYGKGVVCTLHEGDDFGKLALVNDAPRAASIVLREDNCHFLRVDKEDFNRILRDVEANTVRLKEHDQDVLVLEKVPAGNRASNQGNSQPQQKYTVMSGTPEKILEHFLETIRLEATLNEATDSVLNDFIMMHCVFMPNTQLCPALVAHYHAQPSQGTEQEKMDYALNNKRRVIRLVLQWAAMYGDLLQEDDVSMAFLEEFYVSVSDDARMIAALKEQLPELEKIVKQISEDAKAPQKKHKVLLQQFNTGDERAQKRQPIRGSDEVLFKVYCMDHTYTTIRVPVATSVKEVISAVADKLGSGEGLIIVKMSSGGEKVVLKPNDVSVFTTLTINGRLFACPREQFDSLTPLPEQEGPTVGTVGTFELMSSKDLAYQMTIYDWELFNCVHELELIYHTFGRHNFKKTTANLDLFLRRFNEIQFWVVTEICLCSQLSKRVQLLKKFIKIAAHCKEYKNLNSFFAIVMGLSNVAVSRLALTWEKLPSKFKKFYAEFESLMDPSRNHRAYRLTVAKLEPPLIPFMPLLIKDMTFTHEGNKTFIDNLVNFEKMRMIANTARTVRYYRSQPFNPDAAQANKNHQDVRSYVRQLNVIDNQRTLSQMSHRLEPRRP
Sequence of Rap guanine nucleotide exchange factor 3 (Homo sapiens) (O95398 whole entry, looked up): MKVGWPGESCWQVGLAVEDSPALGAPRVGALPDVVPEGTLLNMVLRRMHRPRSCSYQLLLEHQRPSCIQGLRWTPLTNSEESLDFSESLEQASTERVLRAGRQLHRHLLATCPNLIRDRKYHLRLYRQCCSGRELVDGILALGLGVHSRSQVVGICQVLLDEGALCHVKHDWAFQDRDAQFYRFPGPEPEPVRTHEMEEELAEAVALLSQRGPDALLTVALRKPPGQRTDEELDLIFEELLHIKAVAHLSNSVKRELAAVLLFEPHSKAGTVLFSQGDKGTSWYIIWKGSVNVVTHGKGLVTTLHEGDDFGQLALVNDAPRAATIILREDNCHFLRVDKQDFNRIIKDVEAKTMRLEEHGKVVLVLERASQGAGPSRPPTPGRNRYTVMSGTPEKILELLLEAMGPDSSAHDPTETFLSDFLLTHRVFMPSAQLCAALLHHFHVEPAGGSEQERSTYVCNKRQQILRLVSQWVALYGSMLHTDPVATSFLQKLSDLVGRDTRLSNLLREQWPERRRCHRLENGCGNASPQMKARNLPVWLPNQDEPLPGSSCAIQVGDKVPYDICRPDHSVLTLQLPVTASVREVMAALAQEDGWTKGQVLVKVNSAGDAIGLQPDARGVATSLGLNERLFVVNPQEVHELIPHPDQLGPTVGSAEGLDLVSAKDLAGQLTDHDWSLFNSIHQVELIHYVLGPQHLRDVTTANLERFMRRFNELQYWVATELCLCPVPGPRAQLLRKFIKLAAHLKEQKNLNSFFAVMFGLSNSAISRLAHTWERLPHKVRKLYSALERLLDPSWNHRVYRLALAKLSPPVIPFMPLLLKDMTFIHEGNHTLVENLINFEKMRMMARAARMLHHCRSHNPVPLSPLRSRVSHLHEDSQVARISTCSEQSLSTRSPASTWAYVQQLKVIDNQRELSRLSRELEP

CC(=O)c1sc2nc(CSc3nnnn3-c3ccccc3)[nH]c(=O)c2c1C
inactive: Potency [1] | activation [2] 0.183% [at 17.1 µM, percent relative to cAMP agonist control] | Potency [3] | activity change, negative = inhibition [4] -6.43% [at 30.8 µM] | activation [5] 8.36% [at 30.8 µM]

C=Cc1ccc(Cn2nc(-c3ccccc3)ccc2=O)cc1
inactive: Potency [1] | activation [2] -8.97% [at 17.1 µM, percent relative to cAMP agonist control] | Potency [3] | activity change, negative = inhibition [4] -16.6% [at 30.8 µM] | activation [5] 15.7% [at 30.8 µM]

CC(C)(C)c1ccc(C(=O)NCC2CCCN2S(=O)(=O)c2ccccc2)cc1 (stereo not given)
inactive: Potency [1] | Potency [2] | Potency [3] | Potency [4] | Potency [5]

NS(=O)(=O)c1ccc(Nc2nc(-c3cccc([N+](=O)[O-])c3)cs2)cc1
inactive: Potency [1] | activation [2] 3.15% [at 17.1 µM, percent relative to cAMP agonist control] | Potency [3] | activity change, negative = inhibition [4] -4.36% [at 30.8 µM] | activation [5] 15.6% [at 30.8 µM]

O=C(O)c1ccccc1NS(=O)(=O)c1ccc(NN=Cc2ccccc2F)c([N+](=O)[O-])c1
inactive: Potency [1] | activation [2] 4.76% [at 17.1 µM, percent relative to cAMP agonist control] | Potency [3] | activity change, negative = inhibition [4] -10.7% [at 30.8 µM] | activation [5] 23.2% [at 30.8 µM]

Oc1ccc(NCc2ccc(OCc3ccccc3)cc2)cc1
inactive: Potency [1] | Potency [2] | Potency [3] | Potency [4] | activation [5] 16.4% [at 30.8 µM]

O=C(O)C(Cc1c[nH]c2ccccc12)NS(=O)(=O)c1ccc2ccccc2c1 (stereo not given)
inactive: Potency [1] | Potency [2] | Potency [3] | Potency [4] | Potency [5]

Oc1ccccc1CNc1ccc(OC(F)(F)F)cc1
inactive: Potency [1] | Potency [2] | Potency [3] | Potency [4] | Potency [5]

CCOc1cccc(-c2c(C(=O)N/N=C/c3cccs3)nnn2-c2nonc2N)c1
inactive: Potency [1] | activation [2] 2.81% [at 17.1 µM, percent relative to cAMP agonist control] | Potency [3] | activity change, negative = inhibition [4] 15% [at 30.8 µM]
active: Potency [5] 10 µM

Clc1ccc(Cn2c(/C=C/c3ccco3)nc3ccccc32)cc1
inactive: Potency [1] | Potency [2] | Potency [3] | Potency [4] | Potency [5]

CC(C)(C)n1nc(Cc2cccc3ccccc23)c(C#N)c1N
inactive: Potency [1] | Potency [2] | Potency [3] | Potency [4] | Potency [5]

CC(C)c1cccc(-c2ccc3c(c2)S(=O)(=O)c2cccc(C(=O)O)c2C3=O)c1
inactive: Potency [1] | Potency [2] | Potency [3] | Potency [4] | Potency [5]

CC(=O)Nc1ccc(S(=O)(=O)/N=C2/NC(=O)/C(=C\c3ccco3)S2)cc1
active: Potency [3] 84.9 µM
inactive: Potency [1] | Potency [2] | Potency [4] | Potency [5]

Cc1ccc(C)c(S(=O)(=O)N2CCN(C(=O)CCNC(=O)c3ccc(Br)cc3)CC2)c1
inactive: Potency [1] | Potency [2] | Potency [3] | Potency [4] | Potency [5]

COC(=O)C1=CN(Cc2ccc(OC)c(OC)c2)C=C(C(=O)OC)C1c1ccccc1F
inactive: Potency [1] | Potency [2] | Potency [4] | Potency [5]
active: Potency [3] 23.9 µM

COc1ccc(-c2nc3ccccc3n2CCC(C)C)cc1OC
inactive: Potency [1] | Potency [2] | Potency [3] | Potency [4] | Potency [5]

O=C(CCC1N=C2c3ccccc3N=C(SCc3ccc(Cl)cc3)N2C1=O)NCc1cccs1 (stereo not given)
inactive: Potency [1] | Potency [2] | Potency [3] | Potency [4] | Potency [5]

CCOC(=O)c1ccc2c(c1)C1C=CCC1C(C(=O)OCC)N2 (stereo not given)
inactive: Potency [1] | activation [2] 4.17% [at 17.1 µM, percent relative to cAMP agonist control] | Potency [3] | activity change, negative = inhibition [4] -1.12% [at 30.8 µM] | activation [5] 32.7% [at 30.8 µM]

CCCc1nc2c(=O)n(C)c(=O)nc-2n(C)n1
inactive: Potency [1] | Potency [2] | Potency [3] | Potency [4] | Potency [5]

COc1cccc(C(NC(C)=O)c2ccc3cccnc3c2O)c1 (stereo not given)
inactive: Potency [1] | Potency [2] | Potency [4] | Potency [5]
active: Potency [3] 19 µM

Cc1cc2ccccc2n1CCNC(=O)C1CCCCC1
active: Potency [3] 95.3 µM
inactive: Potency [1] | Potency [2] | Potency [4] | Potency [5]

COc1ccc2sc(-c3ccc(N(C)C)cc3)c(C#CC(C)(C)O)c2c1
inactive: Potency [1] | Potency [2] | Potency [3] | Potency [4] | Potency [5]

Oc1ccc2ccccc2c1C=Nc1ccc(Cl)cn1
inactive: Potency [1] | Potency [2] | Potency [3] | Potency [4] | Potency [5]

CCOC(=O)c1ccccc1NC(=O)CSc1nc2c(sc(=S)n2CC)c(=O)[nH]1
inactive: Potency [1] | activation [2] 5.86% [at 17.1 µM, percent relative to cAMP agonist control] | Potency [3] | activity change, negative = inhibition [4] -2.38% [at 30.8 µM] | activation [5] 10.2% [at 30.8 µM]

COc1ccc(OC)c(N2C(=O)[C@@H]3C(c4ccccc4Cl)=NO[C@@H]3C2=O)c1
inactive: Potency [1] | Potency [2] | Potency [4] | Potency [5]
active: Potency [3] 6.01 µM

Cc1cc(C2(c3ccc(O)c(C)c3)C(=O)N(C)c3ccc(Br)cc32)ccc1O
inactive: Potency [1] | activation [2] 5.15% [at 17.1 µM, percent relative to cAMP agonist control] | Potency [3] | activity change, negative = inhibition [4] -4.41% [at 30.8 µM] | activation [5] 17.4% [at 30.8 µM]

O=C(c1ccc2c(c1)CCCC2)N1CCN(c2nc3ccc(F)cc3s2)CC1
inactive: Potency [1] | Potency [2] | Potency [3] | Potency [4] | Potency [5]

Cc1[nH]c(=O)nc(SCc2cccc(Cl)c2)c1C#N
inactive: Potency [1] | Potency [2] | Potency [3] | Potency [4] | Potency [5]
